# Laboratory results reported in PubChem BioAssay.
# Calls of active or inactive are those of the source. Unless noted, how the calls were made is not given here.
# Tests used:
# [1] = test system: Wnt5a (protein binding on small-molecule microarray); assay: small molecules binding Wnt5a protein – biophysical, small-molecule microarray, 635/667 nm fluorescence, primary screen (AID 1142); conditions: 635 nm fluorescence, higher = more signal;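 further: fluorescence read at 667 nm with signal to noise per printed feature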
# [2] = ATP-based viability of Huh7 replicon cells – cell-based, CellTiter-Glo luminescence, basal, 48 h, cytotoxicity control for HCV replication inhibitor project, primary screen (AID 1143); conditions: higher = more signal, called active from +8 up or from −8 down;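 further: Huh7 hepatoma cells carrying a hepatitis C replication reporter with no stimulus; test concentration not given here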
# [3] = Pseudomonas biofilm growth suppression – PAO1 strain, BacTiter-Glo luminescence, LB-PBS, primary screen (AID 1144); conditions: P. aeruginosa PAO1 biofilm, 12 h, higher = more signal
# [4] = basal CRE-LacZ reporter activity in PC12 – cell-based, unstimulated, primary screen (AID 1145); conditions: no forskolin, luminescence, 4.5 h, higher = more signal, called active from +8 up or from −8 down
# [5] = forskolin-driven CRE-LacZ activity in PC12 – cell-based, CRE-LacZ reporter, forskolin-stimulated, primary screen (AID 1146); conditions: luminescence, 4.5 h, higher = more signal, called active from +8 up or from −8 down;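 further: PC12 cells with 6xCRE LacZ reporter stimulated by forskolin 10 µM; beta-galactosidase reporter signal reflecting CREB driven transcription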
# [6] = target: Streptavidin (Streptomyces avidinii) (UniProt P22629); assay: compounds binding control protein streptavidin – biophysical, small-molecule microarray, 635/667 nm fluorescence, artefact control for SMM compound annotation, primary screen (AID 1147); conditions: higher = more signal;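 further: signal reflects streptavidin binding to arrayed compounds as a control protein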
# [7] = probe aInhba binding on compound microarray – biochemical, small-molecule microarray, 635/667 nm fluorescence, primary screen (AID 1148); conditions: higher = more signal;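 further: score merges 667nm spot fluorescence with signal-to-noise for antibody binding to printed compounds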
# Torsin-1A (Homo sapiens) [8] = target: Torsin-1A (Homo sapiens) (UniProt O14656); assay: TOR1A wild-type binding on microarray – cell lysate, small-molecule microarray, lysate, 635/667 nm, primary screen (AID 1149); conditions: COS7 hTOR1A-WT lysate, 635 nm fluorescence, higher = more signal
# Torsin-1A (Homo sapiens) [9] = target: Torsin-1A (Homo sapiens) (UniProt O14656); assay: torsin A mutant lysate binding on microarrays – cell lysate, small-molecule microarray, COS7 lysate, 635/667 nm fluorescence, primary screen (AID 1150); conditions: COS7 hTOR1A mutant lysate, 635 nm fluorescence, higher = more signal;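 further: score pools 667 nm emission and signal to noise measuring lysate protein binding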
# [10] = test system: Sonic hedgehog protein (Shh); assay: Sonic hedgehog microarray binding compounds – biochemical, small-molecule microarray, 635/667 nm fluorescence, primary screen (AID 1151); conditions: 635 nm fluorescence, higher = more signal;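 further: Shh protein binding to compounds spotted on small-molecule microarray slides; score combines spot fluorescence intensity with signal-to-noise across triplicate slides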
# [11] = optical density shifts of acrAB sulA E. coli – strain DRC41, OD650, 48 h, E. coli filamentation inducer project, primary screen (AID 1152); conditions: higher = more signal, called active from +8 up or from −8 down;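 further: E. coli MC1000 strain DRC41 lacking acrAB efflux pump and sulA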
# [12] = probe aLefty1 binding on compound microarray – biochemical, small-molecule microarray, 635/667 nm fluorescence, primary screen (AID 1153); conditions: higher = more signal;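 further: score merges spot fluorescence with signal-to-noise ratio from the scanned slide images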
# [13] = plasmodial surface anion channel blockers, osmotic lysis – cell-based, P. falciparum Indochina, OD700, 1 h, primary screen (AID 1154); conditions: P. falciparum Indochina infected RBC osmotic lysis, higher = more signal, called active from +8 up or from −8 down
# [14] = plasmodial surface anion channel blockers, osmotic lysis – cell-based, P. falciparum Indochina, OD700, 2 h, primary screen (AID 1155);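 further: lysis reports solute entry through the parasite surface anion channel PSAC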; conditions: P. falciparum Indochina infected erythrocytes, higher = more signal, called active from +8 up or from −8 down
# [15] = changes in parasitized red cell lysis, either direction – P. falciparum Indochina, OD700, 3 h, PSAC antagonist project, primary screen (AID 1156); conditions: P. falciparum-infected erythrocytes, osmotic lysis, higher = more signal, called active from +8 up or from −8 down
# [16] = plasmodial surface anion channel blockers, osmotic lysis – cell-based, P. falciparum Indochina, OD700, 18 h, primary screen (AID 1157); conditions: P. falciparum Indochina infected erythrocytes, osmotic lysis OD700, 18 h; higher = more signal, called active from +8 up or from −8 down
# [17] = S6 kinase pathway phospho-S6 level changes – cell-based, A549, cytoblot, luminescence, serum-stimulated, primary screen (AID 1158); conditions: 5 h, higher = more signal;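 further: serum-stimulated A549 lung adenocarcinoma cells; signal is phosphorylated S6 detected by cytoblot immunostaining with HRP secondary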
# [18] = target: NADPH oxidase 2 (Homo sapiens) (UniProt P04839); assay: compounds shifting NOX2 Amplex Red fluorescence – cell-based, HEK293-NOX2, PMA-stimulated, NOX inhibitor project, primary screen (AID 1159); conditions: 45 min, higher = more signal, called active from +8 up or from −8 down; further: test concentration not given here
# [19] = target: NADPH oxidase 4 (Homo sapiens) (UniProt Q9NPH5); assay: compounds shifting NOX4 Amplex Red fluorescence – cell-based, HEK293-NOX4, tetracycline-induced, NOX inhibitor project, primary screen (AID 1160); conditions: HEK293-NOX4, Amplex Red H2O2 fluorescence, 45 min; higher = more signal, called active from +8 up or from −8 down
# [20] = target: NADPH oxidase 5 (Homo sapiens) (UniProt Q96PH1); assay: compounds shifting NOX5 Amplex Red fluorescence – cell-based, HEK293-NOX5, NOX inhibitor project, primary screen (AID 1161); conditions: HEK293-NOX5, ionomycin, 45 min, higher = more signal
# Sequence of NADPH oxidase 5 (Homo sapiens) (Q96PH1 whole entry, looked up): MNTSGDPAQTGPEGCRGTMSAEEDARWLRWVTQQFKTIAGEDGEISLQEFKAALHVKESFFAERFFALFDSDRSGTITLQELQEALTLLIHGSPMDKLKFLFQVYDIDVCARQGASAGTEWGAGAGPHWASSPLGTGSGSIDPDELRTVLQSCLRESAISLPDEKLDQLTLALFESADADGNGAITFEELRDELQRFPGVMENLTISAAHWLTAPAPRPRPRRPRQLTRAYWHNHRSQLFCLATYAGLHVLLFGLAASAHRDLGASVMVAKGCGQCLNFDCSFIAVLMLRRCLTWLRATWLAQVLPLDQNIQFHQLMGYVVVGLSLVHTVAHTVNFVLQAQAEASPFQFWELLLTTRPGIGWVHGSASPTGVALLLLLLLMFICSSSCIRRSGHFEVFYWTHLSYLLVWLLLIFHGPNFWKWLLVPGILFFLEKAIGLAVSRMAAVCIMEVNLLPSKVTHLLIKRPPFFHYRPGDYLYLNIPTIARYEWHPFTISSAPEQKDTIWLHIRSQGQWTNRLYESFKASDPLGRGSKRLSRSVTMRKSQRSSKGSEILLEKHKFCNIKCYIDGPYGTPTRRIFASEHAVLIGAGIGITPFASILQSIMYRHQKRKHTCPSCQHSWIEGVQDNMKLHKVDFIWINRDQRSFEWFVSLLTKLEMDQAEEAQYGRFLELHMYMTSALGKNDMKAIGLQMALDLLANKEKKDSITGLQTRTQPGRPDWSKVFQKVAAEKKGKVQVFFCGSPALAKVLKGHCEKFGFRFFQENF
# Sequence of NADPH oxidase 4 (Homo sapiens) (Q9NPH5 whole entry, looked up): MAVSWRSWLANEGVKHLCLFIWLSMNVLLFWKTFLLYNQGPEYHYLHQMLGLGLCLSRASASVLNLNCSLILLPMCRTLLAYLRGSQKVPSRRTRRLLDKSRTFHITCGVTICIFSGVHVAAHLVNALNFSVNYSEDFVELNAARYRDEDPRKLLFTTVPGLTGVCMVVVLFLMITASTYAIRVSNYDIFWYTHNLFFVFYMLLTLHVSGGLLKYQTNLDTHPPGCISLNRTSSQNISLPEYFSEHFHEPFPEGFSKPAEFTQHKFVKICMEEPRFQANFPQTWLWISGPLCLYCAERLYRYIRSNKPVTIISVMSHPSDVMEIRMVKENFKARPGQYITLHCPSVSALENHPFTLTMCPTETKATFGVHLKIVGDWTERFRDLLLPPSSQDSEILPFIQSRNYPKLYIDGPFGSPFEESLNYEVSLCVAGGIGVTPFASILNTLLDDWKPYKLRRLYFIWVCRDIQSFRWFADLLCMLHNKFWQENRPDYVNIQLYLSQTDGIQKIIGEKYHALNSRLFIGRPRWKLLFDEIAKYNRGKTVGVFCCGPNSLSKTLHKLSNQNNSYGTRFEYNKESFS
# Sequence of Torsin-1A (Homo sapiens) (O14656 whole entry, looked up): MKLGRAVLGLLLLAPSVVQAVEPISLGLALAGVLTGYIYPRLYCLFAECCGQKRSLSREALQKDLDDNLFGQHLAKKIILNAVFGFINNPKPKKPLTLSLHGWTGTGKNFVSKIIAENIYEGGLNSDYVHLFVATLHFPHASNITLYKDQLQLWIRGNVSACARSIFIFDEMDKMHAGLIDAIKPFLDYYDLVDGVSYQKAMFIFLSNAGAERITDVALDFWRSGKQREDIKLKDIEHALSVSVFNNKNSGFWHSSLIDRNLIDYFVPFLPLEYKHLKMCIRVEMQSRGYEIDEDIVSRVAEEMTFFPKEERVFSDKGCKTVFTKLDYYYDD
# Sequence of NADPH oxidase 2 (Homo sapiens) (P04839 whole entry, looked up): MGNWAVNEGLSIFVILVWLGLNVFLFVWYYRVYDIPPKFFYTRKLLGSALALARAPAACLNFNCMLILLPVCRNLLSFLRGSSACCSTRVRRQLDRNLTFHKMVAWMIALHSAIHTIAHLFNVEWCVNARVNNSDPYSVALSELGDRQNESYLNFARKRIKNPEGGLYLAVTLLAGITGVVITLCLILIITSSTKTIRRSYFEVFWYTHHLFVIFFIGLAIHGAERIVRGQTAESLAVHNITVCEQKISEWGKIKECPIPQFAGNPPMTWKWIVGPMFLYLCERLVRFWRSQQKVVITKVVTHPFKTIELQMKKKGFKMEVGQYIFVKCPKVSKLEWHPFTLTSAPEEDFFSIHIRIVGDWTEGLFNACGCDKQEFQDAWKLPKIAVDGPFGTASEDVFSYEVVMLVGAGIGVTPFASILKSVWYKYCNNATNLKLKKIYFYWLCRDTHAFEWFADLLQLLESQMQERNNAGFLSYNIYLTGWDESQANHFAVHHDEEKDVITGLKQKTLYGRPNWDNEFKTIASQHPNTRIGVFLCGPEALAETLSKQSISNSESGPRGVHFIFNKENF
# Sequence of Streptavidin (Streptomyces avidinii) (P22629 whole entry, looked up): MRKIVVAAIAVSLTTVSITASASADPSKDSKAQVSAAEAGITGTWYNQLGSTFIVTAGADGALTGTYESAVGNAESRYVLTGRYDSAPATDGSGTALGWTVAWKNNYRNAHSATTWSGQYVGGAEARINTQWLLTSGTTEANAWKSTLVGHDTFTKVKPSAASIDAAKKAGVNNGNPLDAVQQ
SMILES,composite z-score [1],z-score [2],z-score [3],z-score [4],z-score [5],composite z-score [6],composite z-score [7],composite z-score (Torsin-1A (Homo sapiens) [8]),composite z-score (Torsin-1A (Homo sapiens) [9]),composite z-score [10],z-score [11],composite z-score [12],z-score [13],z-score [14],z-score [15],z-score [16],z-score [17],z-score [18],z-score [19],z-score [20]
C=CCOC(=O)[C@H]1[C@@H]2C(=O)O[C@@H](c3ccccc3)[C@@H](c3ccccc3)N2[C@@H](c2ccc(OCCOC(=O)[C@H]3C[C@H]4C(=O)N[C@@H](CC(C)C)C(=O)N4[C@H]3c3cccc(OCCO)c3)cc2)[C@]12C(=O)Nc1ccc(I)cc12,0.725,0.0478 (inactive),0.568 (inactive),0.411 (inactive),-0.368 (inactive),0.205,-0.154,0.644,0.908,1.73,-0.811 (inactive),-0.33,2.5 (inactive),1.3 (inactive),0.844 (inactive),0.963 (inactive),0.547,1.35 (inactive),1.6 (inactive),1.14
COC(=O)c1c2oc(c1C(=O)OC)C(=O)N(C)Cc1cn(nn1)C[C@H](Cc1ccccc1)NC(=O)N[C@H](CO)CC2,-0.334,0.336 (inactive),0.553 (inactive),0.148 (inactive),-0.324 (inactive),-0.403,-0.0576,-0.794,-0.641,0.624,-0.878 (inactive),-0.0954,0.965 (inactive),0.308 (inactive),-0.119 (inactive),0.728 (inactive),-0.638,0.0368 (inactive),0.338 (inactive),0.282
C=CCC(OC(C)=O)[C@@H]1[C@@H](N(Cc2cc3ccccc3o2)C(=O)Cc2ccc(F)cc2)c2cc(OCCCO)ccc2N1C(=O)c1ccc2ccccc2c1 (stereo not given in full),0.117,-0.008 (inactive),0.101 (inactive),2.6 (inactive),0.86 (inactive),0.0943,-0.176,-0.312,0.237,0.697,-0.959 (inactive),0.106,1.18 (inactive),0.305 (inactive),-0.97 (inactive),0.112 (inactive),-0.448,0.512 (inactive),0.957 (inactive),2.34
O=C1O[C@@H](c2ccccc2)[C@@H](c2ccccc2)N2[C@@H](c3ccccc3OCCO)[C@]3(C(=O)Nc4ccc(C#CCCO)cc43)[C@@H](C(=O)N3CCCCCCC3)[C@H]12,2.37,-3.74 (inactive),-0.163 (inactive),0.245 (inactive),0.337 (inactive),4.08,2.42,3.06,2.96,1.78,-0.723 (inactive),3.18,1.01 (inactive),0.83 (inactive),0.352 (inactive),0.49 (inactive),-0.544,1.02 (inactive),0.486 (inactive),1.69
O=C1O[C@@H](c2ccccc2)[C@@H](c2ccccc2)N2[C@@H](c3ccc(OCCO)cc3)[C@]3(C(=O)Nc4ccccc43)[C@@H](C(=O)O)[C@H]12,0.615,-4.21 (inactive),-0.148 (inactive),-0.258 (inactive),0.273 (inactive),0.0928,0.697,0.043,1.65,0.301,0.635 (inactive),1.46,7.13 (inactive),-1.02 (inactive),-0.202 (inactive),-1.62 (inactive),1.52,0.262 (inactive),-0.444 (inactive),-0.985
COCCOC(=O)N1C(=O)[C@@]2(c3cc(C#Cc4ccc(OC)cc4)ccc31)[C@H](c1ccc(O)cc1)N1[C@H](c3ccccc3)[C@H](c3ccccc3)OC(=O)[C@H]1[C@@H]2C(=O)N1CCCCCCC1,0.608,-0.86 (inactive),-0.144 (inactive),0.0653 (inactive),0.895 (inactive),1.25,1.12,-0.0107,0.913,0.379,-0.329 (inactive),2.12,0.0963 (inactive),0.0379 (inactive),-1.3 (inactive),-0.0483 (inactive),-0.307,0.877 (inactive),0.482 (inactive),0.391
C=C(C)[C@@H]1CC=C(C(O)C2C=CC3C(=O)N(c4ccccc4)C(=O)C3N2Nc2ccccc2F)CC1 (stereo not given in full),0.29,0.581 (inactive),-0.887 (inactive),0.24 (inactive),0.493 (inactive),1.31,0.153,0.0552,0.77,0.27,-1.79 (inactive),0.744,0.19 (inactive),1.01 (inactive),0.039 (inactive),1.1 (inactive),-1.23,0.032 (inactive),-1.64 (inactive),-2.14
C=CCNC(=O)[C@@H]1[C@H]2C(=O)O[C@H](c3ccccc3)[C@H](c3ccccc3)N2[C@H](c2ccc(O)cc2)[C@@]12C(=O)N(C(=O)OCCOC)c1ccc(C#CC3(O)CCCCCC3)cc12,-1.3,-1.16 (inactive),-0.53 (inactive),-1.28 (inactive),0.142 (inactive),-1.23,-0.204,-1.68,-1.47,-0.382,2.23 (inactive),-0.639,0.776 (inactive),-0.353 (inactive),0.469 (inactive),0.682 (inactive),0.305,-0.00516 (inactive),0.395 (inactive),0.849
CN1C(=O)C2C=CC(C(O)c3ccccn3)N(N(c3ccccc3)c3ccccc3)C2C1=O (stereo not given),0.485,0.346 (inactive),-1.26 (inactive),0.0569 (inactive),-0.164 (inactive),-0.0902,0.167,0.678,0.291,0.424,-1.06 (inactive),0.0774,1.5 (inactive),1.14 (inactive),0.303 (inactive),1.05 (inactive),-0.618,-0.486 (inactive),-1.94 (inactive),-2.33
CN(C)C(=O)[C@@]1(CCS(=O)(=O)c2ccccc2)N=C(c2ccc(OCCCO)cc2)O[C@H]1c1ccccc1,0.543,-3.07 (inactive),1.02 (inactive),0.652 (inactive),-0.481 (inactive),0.926,0.0155,1.05,0.548,-1.01,-0.1 (inactive),0.142,28.3 (active),24.3 (active),0.873 (inactive),1.48 (inactive),-0.789,0.441 (inactive),0.114 (inactive),-0.948
CCCCCCCCCCC(O)C1C=CC2C(=O)N(C)C(=O)C2N1Nc1ccc([N+](=O)[O-])cc1[N+](=O)[O-] (stereo not given),0.218,-0.646 (inactive),0.322 (inactive),0.44 (inactive),0.932 (inactive),1.12,0.211,-0.257,0.565,-0.412,-1.97 (inactive),0.407,13.8 (active),4.31 (inactive),-0.607 (inactive),2.59 (inactive),-0.506,0.402 (inactive),0.328 (inactive),-0.414
O=C1NC(=O)C2C1C=CC(C(O)c1ccco1)N2Nc1ccccn1 (stereo not given),0.0477,0.829 (inactive),0.0748 (inactive),-0.522 (inactive),0.413 (inactive),-0.124,-0.221,0.322,0.316,0.366,-1.23 (inactive),-0.145,-0.379 (inactive),0.74 (inactive),-0.314 (inactive),0.581 (inactive),-1.19,-1.35 (inactive),-2.89 (inactive),-1.78
CCCC[C@@H]1C[C@H]1[C@@H](NC(=O)Cc1ccccc1)c1ccc(-c2ccccc2)cc1,-0.111,-1.31 (inactive),1.65 (inactive),0.39 (inactive),1.19 (inactive),0.698,-0.158,-0.369,0.21,-0.756,-0.71 (inactive),0.369,1.1 (inactive),0.283 (inactive),0.249 (inactive),0.345 (inactive),0.871,-1.35 (inactive),-0.123 (inactive),1.09
COCC1=C2[C@@H](CCc3ccccc3)OB(O)C[C@@H]2[C@@H]2C(=O)C=CC(=O)[C@@H]2C1,0.0021,-1.9 (inactive),0.353 (inactive),19.2 (active),22.8 (active),0.55,0.0212,0.246,0.292,0.963,-0.204 (inactive),-0.0386,2.09 (inactive),-0.122 (inactive),-0.623 (inactive),-0.0621 (inactive),0.154,-0.109 (inactive),-0.383 (inactive),1.01
COc1ccc([Si](C)(C)[C@@H]2[C@@H](CCO)O[C@]3(C(=O)N(Cc4ccc(N5CCCCC5=O)cc4)c4ccccc43)[C@H]2C)cc1,0.123,-7.34 (inactive),-0.701 (inactive),8.03 (active),-1.2 (inactive),0.269,-0.0471,0.0458,0.342,1.72,0.968 (inactive),0.145,26 (active),21.8 (active),0.892 (inactive),2.63 (inactive),0.703,0.381 (inactive),0.706 (inactive),2.1
